Reference: PubChem BioAssay (NCI)
About 83,000 compounds went through this panel and 20% of them were active in at least one assay; those are over-represented in the sample as a whole.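 Interpretation: 100, growth as untreated; towards 0, rising growth inhibition; 0, no net growth; 0 to -100, cell death. Compounds scoring below 10 were considered active.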 Activity calls are given as the source filed them.

Assays:
Experiment in all cases: NCI-60 one-dose screen, 48 h (100 = growth as untreated, 0 = no growth, -100 = all killed)
Details in all cases: 10 µM unless noted
[1] = test system: T-47D breast
[2] = test system: BT-549 breast
[3] = test system: MDA-MB-435 melanoma
[4] = test system: SW-620 colon
[5] = test system: MCF7 breast
[6] = test system: HCT-116 colon
[7] = test system: HCC-2998 colon
[8] = test system: KM12 colon

Measured: growth

Cc1ccc2nc(-c3ccc(C(=O)NNC(=S)Nc4ccccc4)cc3)[nH]c2c1
inactive: [1] 86.3% | [2] 90.6% | [3] 97.8% | [4] 108% | [5] 79.5% | [6] 84.6% | [7] 103%

COc1ccc(C2CC(c3cc(OC)c(OC)c(OC)c3)=NO2)cc1OCCCCOc1cc2c(cc1OC)C(=O)N1CCC[C@H]1C=N2 (some centres not stated)
inactive: [1] 11.4%
active: [2] -71.4% | [3] -58.1% | [4] -21.9% | [5] 5.25% | [6] 8.33% | [7] -67.3%

CCc1n(Cc2ccc3ccccc3n2)cc[n+]1Cc1ccc2ccccc2n1
inactive: [2] 13.4% | [3] 14% | [4] 38.5% | [5] 13.5% | [6] 35% | [7] 27.3%
active: [1] -3.68%

O=C(Nc1ccc(Cl)cc1)Oc1c(Cl)c(Cl)c(Cl)c(Cl)c1Cl
inactive: [1] 84.3% | [2] 92.6% | [3] 96.5% | [4] 101% | [5] 86% | [6] 89.1% | [7] 107%

COc1ccc(-c2nc3c(N)c(CO)cnc3s2)cc1
inactive: [1] 89.2% | [2] 104% | [3] 92.9% | [4] 94.1% | [5] 91% | [6] 101% | [7] 85.8%

O=C(N/N=C\c1ccccc1S(=O)(=O)O)N/N=C/c1ccccc1S(=O)(=O)O
inactive: [1] 102% | [2] 118% | [3] 105% | [4] 91.9% | [5] 93.4% | [6] 106% | [7] 104%

CN1CCN(CCOc2ccc(-c3cnc4c(-c5ccc(F)cc5)cnn4c3)cc2)CC1
active: [3] -34.3% | [4] -86.9%
inactive: [1] 52.7% | [2] 82.8% | [5] 41% | [6] 14.5% | [7] 71.6%

COc1cc(OC)c(C(=O)C(CN(C)C)CN(C)C)cc1OC
active: [1] -17.6% | [4] -83.3% | [6] -65.6%
inactive: [2] 74.5% | [3] 80.9% | [5] 10.6% | [7] 110%

CCc1ccc(CCC(=O)Nc2ncc(Cc3ccccc3)s2)o1
inactive: [1] 42.5% | [2] 63.5% | [4] 28% | [5] 18.7% | [6] 23.4% | [7] 35.6%
active: [3] -54.8%

O=C1/C(=C/c2ccc(F)cc2)CN(C(=O)C(Cl)Cl)C/C1=C\c1ccc(F)cc1
active: [1] -22.4% | [2] -80.1% | [3] -93.7% | [4] -73.1% | [5] -60.9% | [6] -92.8% | [7] -89.3%

CC/C(Cc1ccccc1)=C(\c1ccc(OCCCN(C)C)cc1)c1ccc(OC(=O)NCc2ccccc2)cc1
inactive: [1] 52.7% | [2] 95% | [3] 77.6% | [4] 14.5% | [5] 15.6% | [6] 10.4% | [7] 70.4%

COc1ccc(/C=C/C(=O)c2cc3c(N)c(C(=O)Nc4cccc(Cl)c4C)sc3nc2C)cc1
active: [2] -19% | [3] -28.2% | [5] 7.78% | [6] 5.3% | [7] 1.15%
inactive: [1] 38.9% | [4] 13.2%

O=S(=O)(NCCCNc1nccc(-c2c(-c3cccc(F)c3)nc3occn23)n1)c1ccc(F)cc1
inactive: [2] 69.4% | [3] 25.6% | [4] 67.7% | [5] 60.1% | [6] 34% | [7] 77.3%
active: [1] 6.92%

Cn1ccc(=O)nc1
inactive: [1] 99.1% | [2] 110% | [3] 106% | [4] 53.5% | [5] 52.2% | [6] 60.6% | [7] 96.8%

CC1=C2[C@@H](CC1)[C@]1(C)O[C@@](C3CCCCC3)(C[C@H]1OC(=O)CO)[C@H]2OC(=O)/C=C/c1ccccc1
inactive: [1] 46.1% | [3] 95.9% | [4] 86.5% | [5] 57.6% | [6] 76.3% | [7] 81.8%
active: [2] -1.1%

O=C(NNc1cnccn1)c1nc2cc(F)ccc2n2cccc12
inactive: [1] 20% | [2] 32% | [3] 24.5% | [4] 19.6% | [7] 35.7% | [8] 18.5%
active: [5] 5.93% | [6] 5.5%

CCN(CC)CCCN1C(=O)c2c(c(C)c3c(oc4ccc(OC)cc43)c2C)C1=O
inactive: [1] 105% | [2] 119% | [3] 109% | [4] 97.9% | [5] 98.3% | [6] 93.3% | [7] 105%

Nc1nc(N)c2c(n1)NC(c1ccc(Cl)cc1)C1CCc3ccccc3C1=N2 (configuration not stated)
inactive: [1] 52.6% | [2] 83.2% | [3] 44.2% | [4] 63.8% | [5] 24.8% | [6] 31.8%

O=S(=O)(NCCNc1nccc(-c2c(-c3ccc(F)c(O)c3)nc3sccn23)n1)c1ccc(F)cc1
inactive: [1] 35.9% | [2] 49.5% | [4] 29.5% | [5] 17.1% | [7] 41.8%
active: [3] 4.98% | [6] 6.5%

CC1(C)N=C(N)N=C(N)N1c1cccc(CCc2ccccc2)c1
active: [7] 2.34%
inactive: [1] 37.7% | [2] 42.4% | [3] 47.5% | [4] 27.4% | [5] 23.8% | [6] 19.8% | [8] 21.9%

Cc1ccc(S(=O)(=O)N2CCC(=O)c3ccccc32)cc1
inactive: [1] 78.7% | [2] 65.6% | [4] 44.7% | [5] 40.5% | [6] 59.4% | [7] 83.8%
active: [3] 6.12%

NC(=O)c1c(NC(=O)c2cccs2)sc2c1CCC(=O)C2
inactive: [3] 43.7% | [4] 15.1% | [5] 45.1% | [7] 72.9%
active: [1] 8.16% | [2] 8.21% | [6] 4.11%

COc1ccc(C(=O)Cn2c(C(=O)c3ccc(OC)cc3)nc3ccccc32)cc1
inactive: [1] 29.9% | [2] 31% | [5] 16% | [6] 12.2% | [7] 21.5%
active: [3] -50% | [4] 9.77%

CCCCNC(=O)Oc1ccc(/C(=C(/C)Cc2ccc(OC)cc2)c2ccc(OCCN3CCCCCC3)cc2)cc1
inactive: [1] 38.8% | [2] 93.2% | [3] 90.5% | [4] 85.9% | [5] 27.3% | [6] 54.9%

CCOC(=O)C(=CNc1cnc(Nc2ccc(N3CCOCC3)cc2)nc1Oc1ccc(OC)cc1)C(=O)OCC
inactive: [1] 84.7% | [2] 77.3% | [3] 61.7% | [4] 46.8% | [5] 61.3% | [6] 11.4% | [7] 91.7% | [8] 76.8%

Cc1n[nH]c2ccc(Br)cc2c1=O
inactive: [1] 94.6% | [2] 95.7% | [3] 107% | [4] 113% | [5] 108% | [6] 98.7% | [7] 107%

C=C1C(=O)O[C@H]2[C@H]1CC/C(COC(=O)CSCSCC(=O)OC/C1=C/CC[C@@]3(C)O[C@H]3[C@H]3OC(=O)C(=C)[C@@H]3CC1)=C\CC[C@@]1(C)O[C@@H]21
active: [2] -5.92% | [4] -9.08% | [6] -24%
inactive: [1] 20.9% | [3] 26.6% | [5] 16.7% | [7] 16.5% | [8] 35.1%

O=C(CCCCCCN1CC(=O)N2[C@H](c3ccc(Cl)cc3)c3[nH]c4ccccc4c3C[C@@H]2C1=O)NO
inactive: [1] 25.9% | [2] 74.7% | [3] 43.2% | [4] 35.4% | [5] 48% | [6] 24.7% | [7] 82.3% | [8] 80.3%

O=C(CC(=O)Nc1cccc(C(=O)O)c1)Nc1cccc(C(=O)O)c1
inactive: [1] 92.4% | [2] 98.8% | [3] 87.4% | [4] 90% | [5] 101% | [6] 94.3% | [7] 102%

CC1=C(CCC(C)NCc2ccc(OCCCN3CCCCC3)cc2)C(C)(C)CCC1 (configuration not stated)
active: [1] -64.8% | [2] -63.9% | [3] -93.8% | [4] -80.3% | [5] -58.4% | [6] -85.3% | [7] -84.3% | [8] -80%

C=C1C(=O)O[C@H]2[C@H]1CC/C(Cn1cc(CCC)nn1)=C\CC[C@@]1(C)O[C@@H]21
active: [1] -40.1% | [4] -0.143% | [6] -55.7%
inactive: [2] 40.4% | [3] 36.2% | [5] 11.1% | [7] 73.6%

Cc1cccc2c1C[C@@]1(C2=O)C(c2ccc(C(C)(C)C)cc2)=NOS1=O (some centres not stated)
inactive: [1] 70.2% | [2] 104% | [3] 109% | [4] 100% | [5] 66.2% | [6] 91.6% | [7] 109%

CC(C)(C)n1cc(-c2ccnc(NCCCNS(=O)(=O)c3cccc4ccccc34)c2)c(-c2cccc(F)c2)n1
inactive: [1] 34% | [2] 65.4% | [3] 90.4% | [4] 92.4% | [5] 52.9% | [6] 53.5% | [7] 82.8%

Cc1nc2sc(C(=O)Nc3cccc(Br)c3C)c(N)c2cc1C(O)c1ccccc1 (configuration not stated)
inactive: [1] 25.3% | [2] 28.2% | [4] 20.4% | [5] 10.9% | [7] 11.3%
active: [3] 3.98% | [6] 6.83%
